Growth inhibition data for 10 compounds are collected here from PubChem BioAssay (NCI).

Test [1] can be described thus: NCI Yeast Anticancer Drug Screen. Data for the rad50 strain (AID 155).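 Further: 0% = growth of vehicle-only cultures of the same strain.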 The conditions noted are these: S. cerevisiae rad50 strain growth inhibition, stronger effect = higher value. Summed up: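 Compounds were tested on a yeast strain with an engineered DNA damage repair alteration; the reported value is growth inhibition normalised to vehicle treatment.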
Test [2] in a line: NCI Yeast Anticancer Drug Screen. Data for the mec2-1 strain (AID 157). Particulars: S. cerevisiae mec2-1 strain, stronger effect = higher value. Summed up:
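Using mec2-1 yeast: add compound, measure growth, express inhibition versus vehicle-treated cultures.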

A short description of test [3]: NCI Yeast Anticancer Drug Screen. Data for the sgs1 mgt1 strain (AID 161).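 Further: 0% = growth of cultures given vehicle only.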 Particulars: S. cerevisiae sgs1 mgt1 strain, stronger effect = higher value. Summed up: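 Compounds are added to genetically altered yeast, and growth is compared with cultures given vehicle alone to give percent inhibition.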
Test [4] can be described thus: NCI Yeast Anticancer Drug Screen. Data for the cln2 rad14 strain (AID 165).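 Further: 0% = growth equal to vehicle treated cultures.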 The conditions noted are these: S. cerevisiae cln2 rad14 strain, stronger effect = higher value. Summed up:
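Yeast strain cln2 rad14, bearing defects in cell cycle control and DNA repair, serves as the test system; values reflect growth inhibition compared with vehicle.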

Test [5] can be described thus: NCI Yeast Anticancer Drug Screen. Data for the bub3 strain (AID 167). The conditions noted are these: S. cerevisiae bub3 mutant strain, stronger effect = higher value. In outline: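 Growth of a checkpoint-deficient yeast mutant is measured after compound exposure. Values represent inhibition relative to vehicle.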
The nature of test [6]: NCI Yeast Anticancer Drug Screen. Data for the mlh1 rad18 strain (AID 175). Particulars: S. cerevisiae mlh1 rad18 strain growth inhibition, stronger effect = higher value. Summed up:
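Steps: expose repair-defective yeast to compound; measure growth; express inhibition against vehicle-treated controls.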

The mark [7] stands for this setting: at 5.0 µM (retest, dose inferred, filed as 0.5).
The mark [8] stands for this setting: at 50.0 µM (retest, dose inferred, filed as 5.0).

Molecules are shown by their SMILES. Compounds without any hit were thinned out: in the full panel of roughly 79,000, 15% have a hit. Unmarked numbers belong to inactive results. Activity calls are given as the source filed them. No stated cut-off is given here; in the data, active means growth inhibition above about 70%; inactive means the rest.

For the compound `CC(=O)c1ccc(OCc2ccccc2)cc1`, the growth inhibition in test [1] (setting [7]) was 1%; in test [1] (setting [8]) it was -6%; in test [1] (at 50.0 µM), -2.25%; in test [2] (setting [7]) it was 1%; in test [2] (setting [8]) it was 5%; in test [2] (at 50.0 µM) it was -15.5%. For the same compound, the growth inhibition was 16% in test [3] (setting [7]); -6% in test [3] (setting [8]); -17.9% in test [3] (at 50.0 µM); -3% in test [4] (setting [7]); 2% in test [4] (setting [8]); 63.9% in test [4] (at 50.0 µM). In addition, the growth inhibition was 2% in test [5] (setting [7]); 3% in test [5] (setting [8]); 9.75% in test [5] (at 50.0 µM); -3% in test [6] (setting [7]); -9% in test [6] (setting [8]); 15.2% in test [6] (at 50.0 µM).

As for `CCCCC(=O)N/N=C/c1ccc([N+](=O)[O-])s1`, the growth inhibition in test [1] (setting [7]) was 9%; in test [1] (setting [8]), 93% (active); in test [1] (at 50.0 µM) it was 97% (active); in test [2] (setting [7]), 7%; in test [2] (setting [8]), 94% (active); in test [2] (at 50.0 µM), 96% (active). Further, the growth inhibition was 8% in test [3] (setting [7]); 95% (active) in test [3] (setting [8]); 94.5% (active) in test [3] (at 50.0 µM); 1% in test [4] (setting [7]); 38% in test [4] (setting [8]); 90.8% (active) in test [4] (at 50.0 µM). Moreover, the growth inhibition in test [5] (setting [7]) is -2%; in test [5] (setting [8]), 94% (active); in test [5] (at 50.0 µM) it was 95.7% (active); in test [6] (setting [7]), 7%; in test [6] (setting [8]), 97% (active); in test [6] (at 50.0 µM), 97% (active).

For the compound `Cc1ccc(S(=O)(=O)N(c2ccccc2-c2ccccc2)C(C)C(=O)O)cc1` (stereo not given), the growth inhibition in test [1] (setting [7]) was 2%; in test [1] (setting [8]), 67%; in test [1] (at 50.0 µM) it was 92.3% (active); in test [2] (setting [7]), 13%; in test [2] (setting [8]), 80% (active); in test [2] (at 50.0 µM), 88.3% (active). The growth inhibition in test [3] (setting [7]) was 20%; in test [3] (setting [8]), 62%; in test [3] (at 50.0 µM), 96% (active); in test [4] (setting [7]), 3%; in test [4] (setting [8]) it was 76% (active); in test [4] (at 50.0 µM) it was 91.5% (active). Further, the growth inhibition was 4% in test [5] (setting [7]); 66% in test [5] (setting [8]); 82.5% (active) in test [5] (at 50.0 µM); 5% in test [6] (setting [7]); 87% (active) in test [6] (setting [8]); 94.3% (active) in test [6] (at 50.0 µM).

As for `CCOC(=O)C(C)(c1c(C)[nH]c2ccccc12)c1c(C)[nH]c2ccccc12`, the growth inhibition in test [1] (setting [7]) was 1%; in test [1] (setting [8]) it was 96% (active); in test [1] (at 50.0 µM) it was 94.8% (active); in test [2] (setting [7]) it was -1%; in test [2] (setting [8]), 94% (active); in test [2] (at 50.0 µM) it was 95.6% (active). In addition, the growth inhibition in test [3] (setting [7]) is 3%; in test [3] (setting [8]), 87% (active); in test [3] (at 50.0 µM), 95.8% (active); in test [4] (setting [7]), 4%; in test [4] (setting [8]), 95% (active); in test [4] (at 50.0 µM) it was 93% (active). For the same compound, the growth inhibition in test [5] (setting [7]) is 6%; in test [5] (setting [8]), 96% (active); in test [5] (at 50.0 µM) it was 95.5% (active); in test [6] (setting [7]), 5%; in test [6] (setting [8]), 92% (active); in test [6] (at 50.0 µM), 95.3% (active).

Consider `CCOC(=O)N1CCN(CCCOc2ccc(Cl)cc2Cc2ccccc2)CC1`, for which the growth inhibition was 29% in test [1] (setting [7]); 100% (active) in test [1] (setting [8]); 99.7% (active) in test [1] (at 50.0 µM); 26% in test [2] (setting [7]); 100% (active) in test [2] (setting [8]); 99.7% (active) in test [2] (at 50.0 µM). The growth inhibition was 59% in test [3] (setting [7]); 100% (active) in test [3] (setting [8]); 99.8% (active) in test [3] (at 50.0 µM); 30% in test [4] (setting [7]); 99% (active) in test [4] (setting [8]); 99.5% (active) in test [4] (at 50.0 µM). Further, the growth inhibition is 89% (active) in test [5] (setting [7]); 100% (active) in test [5] (setting [8]); 99.5% (active) in test [5] (at 50.0 µM); 24% in test [6] (setting [7]); 100% (active) in test [6] (setting [8]); 99.7% (active) in test [6] (at 50.0 µM).

For the compound `CC(=O)OC1(C)C(=C(Cl)Cl)C2c3ccccc3C1c1ccccc12` (stereo not given), the growth inhibition in test [1] (setting [7]) was 0%; in test [1] (setting [8]), 91% (active); in test [1] (at 50.0 µM), 92.7% (active); in test [2] (setting [7]), 19%; in test [2] (setting [8]), 88% (active); in test [2] (at 50.0 µM) it was 82.2% (active). Moreover, the growth inhibition in test [3] (setting [7]) was 2%; in test [3] (setting [8]), 92% (active); in test [3] (at 50.0 µM), 94.3% (active); in test [4] (setting [7]) it was 7%; in test [4] (setting [8]) it was 89% (active); in test [4] (at 50.0 µM), 64.4%. Moreover, the growth inhibition in test [5] (setting [7]) is -4%; in test [5] (setting [8]), 93% (active); in test [5] (at 50.0 µM), 93.2% (active); in test [6] (setting [7]), 10%; in test [6] (setting [8]), 91% (active); in test [6] (at 50.0 µM) it was 93.8% (active).

Take `COc1ccc(C2C3=C(CCCC3=O)Oc3cc4c(cc32)OCO4)cc1` (stereo not given): the growth inhibition in test [1] (setting [7]) is 2%; in test [1] (setting [8]) it was 68%; in test [1] (at 50.0 µM), 98% (active); in test [2] (setting [7]), 5%; in test [2] (setting [8]), 76% (active); in test [2] (at 50.0 µM), 96.7% (active). In addition, the growth inhibition in test [3] (setting [7]) is -6%; in test [3] (setting [8]), 64%; in test [3] (at 50.0 µM), 97.3% (active); in test [4] (setting [7]) it was 22%; in test [4] (setting [8]) it was 67%; in test [4] (at 50.0 µM) it was 96.3% (active). For the same compound, the growth inhibition is -2% in test [5] (setting [7]); 79% (active) in test [5] (setting [8]); 95.9% (active) in test [5] (at 50.0 µM); 0% in test [6] (setting [7]); 91% (active) in test [6] (setting [8]); 98.2% (active) in test [6] (at 50.0 µM).

On to `CCCCCCCN(CCCCCCC)CC(O)c1ccc2ccc3ccccc3c2c1` (stereo not given), for which the growth inhibition in test [1] (setting [7]) is 19%; in test [1] (setting [8]), 76% (active); in test [1] (at 50.0 µM) it was 68.2%; in test [2] (setting [7]), 8%; in test [2] (setting [8]) it was 73% (active); in test [2] (at 50.0 µM), 62%. Moreover, the growth inhibition in test [3] (setting [7]) was 36%; in test [3] (setting [8]), 85% (active); in test [3] (at 50.0 µM), 81.2% (active); in test [4] (setting [7]), 13%; in test [4] (setting [8]) it was 59%; in test [4] (at 50.0 µM) it was 38%. In addition, the growth inhibition in test [5] (setting [7]) was 16%; in test [5] (setting [8]) it was 78% (active); in test [5] (at 50.0 µM) it was 59.4%; in test [6] (setting [7]), 12%; in test [6] (setting [8]), 78% (active); in test [6] (at 50.0 µM), 79.2% (active).

As for `CCOC(=O)c1csc(/C=C/c2cc(OC)c(OC)c(OC)c2)n1`, the growth inhibition in test [1] (setting [7]) was 0%; in test [1] (setting [8]) it was 3%; in test [1] (at 50.0 µM), -1.2%; in test [2] (setting [7]), -1%; in test [2] (setting [8]), 1%; in test [2] (at 50.0 µM), 0.9%. Moreover, the growth inhibition in test [3] (setting [7]) is -2%; in test [3] (setting [8]) it was 41%; in test [3] (at 50.0 µM), 46.4%; in test [4] (setting [7]), -4%; in test [4] (setting [8]), -3%; in test [4] (at 50.0 µM), -19.5%. Also, the growth inhibition in test [5] (setting [7]) is 1%; in test [5] (setting [8]), 6%; in test [5] (at 50.0 µM), 11.9%; in test [6] (setting [7]) it was -2%; in test [6] (setting [8]), 3%; in test [6] (at 50.0 µM), -8.1%.

In the case of `CCOCCC(=O)NNc1ccccc1`, the growth inhibition in test [1] (setting [7]) was 7%; in test [1] (setting [8]) it was 43%; in test [1] (at 50.0 µM) it was 26.2%; in test [2] (setting [7]), 0%; in test [2] (setting [8]), 36%; in test [2] (at 50.0 µM), 6%. The growth inhibition is 6% in test [3] (setting [7]); 41% in test [3] (setting [8]); 42.2% in test [3] (at 50.0 µM); 5% in test [4] (setting [7]); 56% in test [4] (setting [8]); 56.8% in test [4] (at 50.0 µM). Besides, the growth inhibition in test [5] (setting [7]) was 8%; in test [5] (setting [8]) it was 83% (active); in test [5] (at 50.0 µM), 42.9%; in test [6] (setting [7]), 19%; in test [6] (setting [8]), 80% (active); in test [6] (at 50.0 µM) it was 58%.
